Test in all cases: DAPPL (digital affinity profiling via proximity ligation, sequencing); 10 mM Tris-HCl pH 7.5, 50 mM NaCl, 1 mM DTT, 4% glycerol, room temperature, 30 min; GST-TFs on glutathione beads, 16-mer random dsDNA library, 0.1% formaldehyde crosslink after washing; high values mean tight binding
Details in all cases: protein: recombinant; tags: N-terminal GST; dsDNA, one strand shown

Assay [1] concerns the target T1, ELK4 (Homo sapiens, UniProt P28324-2 1-405).
T1 sequence: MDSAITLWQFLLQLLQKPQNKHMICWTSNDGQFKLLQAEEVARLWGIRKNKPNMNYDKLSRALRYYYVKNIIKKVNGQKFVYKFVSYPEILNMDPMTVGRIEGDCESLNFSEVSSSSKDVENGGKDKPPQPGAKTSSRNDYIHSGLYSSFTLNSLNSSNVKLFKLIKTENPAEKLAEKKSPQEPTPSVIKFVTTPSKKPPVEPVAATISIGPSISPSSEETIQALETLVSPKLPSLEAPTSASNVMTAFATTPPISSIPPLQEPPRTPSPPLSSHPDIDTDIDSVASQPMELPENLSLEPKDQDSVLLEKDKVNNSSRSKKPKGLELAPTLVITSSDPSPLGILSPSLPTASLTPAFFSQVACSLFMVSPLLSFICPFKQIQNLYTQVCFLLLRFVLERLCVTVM
In a few lines:
(§1)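 Binding signal is each hexamer's read frequency for a factor divided by its frequency in the tag-only sample. The factors were GST-fused human transcription factors from yeast, captured on glutathione beads, DNA-barcoded and pooled with that sample. Pools were incubated with 200 nmole of a random double-stranded 16-mer DNA library in Tris/NaCl/DTT/glycerol buffer at room temperature for 30 min, then washed, crosslinked with 0.1% formaldehyde, proximity-ligated with BsaI/T4 ligase (1 h, 37 °C), PCR-amplified and sequenced on an Illumina NextSeq500.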

The target in assay [2] is T2, ETV2 (Homo sapiens, UniProt O00321 1-342).
T2 sequence: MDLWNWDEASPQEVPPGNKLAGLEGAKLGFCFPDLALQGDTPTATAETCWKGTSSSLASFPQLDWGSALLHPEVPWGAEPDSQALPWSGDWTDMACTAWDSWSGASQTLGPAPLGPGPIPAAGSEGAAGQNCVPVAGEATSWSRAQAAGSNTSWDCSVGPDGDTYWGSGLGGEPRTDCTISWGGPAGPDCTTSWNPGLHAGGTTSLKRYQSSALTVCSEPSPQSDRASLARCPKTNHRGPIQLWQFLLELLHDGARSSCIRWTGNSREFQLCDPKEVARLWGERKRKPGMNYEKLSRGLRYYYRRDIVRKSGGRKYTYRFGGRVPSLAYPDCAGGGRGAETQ
In a few lines:
as §1

In assay [3] the target is T3, ELF3 (Homo sapiens, UniProt P78545 1-371).
T3 sequence: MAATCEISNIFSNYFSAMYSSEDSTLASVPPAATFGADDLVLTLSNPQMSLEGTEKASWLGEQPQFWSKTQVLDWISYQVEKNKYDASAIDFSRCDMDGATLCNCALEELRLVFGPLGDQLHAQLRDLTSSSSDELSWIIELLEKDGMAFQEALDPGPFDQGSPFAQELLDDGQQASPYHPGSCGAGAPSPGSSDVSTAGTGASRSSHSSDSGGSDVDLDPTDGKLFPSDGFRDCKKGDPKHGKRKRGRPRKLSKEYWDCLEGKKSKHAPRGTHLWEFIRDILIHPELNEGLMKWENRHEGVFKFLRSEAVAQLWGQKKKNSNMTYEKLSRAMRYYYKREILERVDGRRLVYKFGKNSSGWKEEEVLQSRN
The gist of the method:
as §1

Assay [4] addresses ETV1 (Homo sapiens, UniProt P50549 1-477). The gist of the method: as §1
Assay [5] has as its target T4, ERF (Homo sapiens, UniProt P50548 1-548).
T4 sequence: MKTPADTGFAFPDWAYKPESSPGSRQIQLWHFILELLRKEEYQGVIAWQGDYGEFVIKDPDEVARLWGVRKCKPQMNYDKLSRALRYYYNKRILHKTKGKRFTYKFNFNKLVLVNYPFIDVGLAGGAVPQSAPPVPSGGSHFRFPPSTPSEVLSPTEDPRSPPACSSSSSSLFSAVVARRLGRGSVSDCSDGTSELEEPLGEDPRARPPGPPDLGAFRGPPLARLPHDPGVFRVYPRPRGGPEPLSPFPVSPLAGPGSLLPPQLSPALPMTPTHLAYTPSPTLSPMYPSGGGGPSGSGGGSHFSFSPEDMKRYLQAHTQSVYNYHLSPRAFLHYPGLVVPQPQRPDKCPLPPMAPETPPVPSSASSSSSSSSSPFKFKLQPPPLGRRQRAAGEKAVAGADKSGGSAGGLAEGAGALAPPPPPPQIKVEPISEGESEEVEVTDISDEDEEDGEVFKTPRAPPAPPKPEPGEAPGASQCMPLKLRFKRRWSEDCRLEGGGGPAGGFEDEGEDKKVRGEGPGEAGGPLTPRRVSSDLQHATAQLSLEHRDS
In a few lines:
as §1

For assay [6], the target named is T5, ETV3L (Homo sapiens, UniProt Q6ZN32 1-361).
T5 sequence: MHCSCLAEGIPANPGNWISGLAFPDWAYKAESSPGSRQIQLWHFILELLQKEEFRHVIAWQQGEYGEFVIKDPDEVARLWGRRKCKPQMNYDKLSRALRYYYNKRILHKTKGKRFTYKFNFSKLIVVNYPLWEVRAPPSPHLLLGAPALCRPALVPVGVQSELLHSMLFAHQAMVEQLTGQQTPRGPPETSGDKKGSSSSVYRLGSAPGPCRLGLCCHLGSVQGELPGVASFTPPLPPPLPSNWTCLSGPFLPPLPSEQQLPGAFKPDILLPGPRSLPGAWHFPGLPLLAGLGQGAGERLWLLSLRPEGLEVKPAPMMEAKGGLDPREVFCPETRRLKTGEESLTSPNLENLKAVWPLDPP
The gist of the method:
as §1

Assay [7] deals with T6, ETS2 (Homo sapiens, UniProt P15036 1-469).
T6 sequence: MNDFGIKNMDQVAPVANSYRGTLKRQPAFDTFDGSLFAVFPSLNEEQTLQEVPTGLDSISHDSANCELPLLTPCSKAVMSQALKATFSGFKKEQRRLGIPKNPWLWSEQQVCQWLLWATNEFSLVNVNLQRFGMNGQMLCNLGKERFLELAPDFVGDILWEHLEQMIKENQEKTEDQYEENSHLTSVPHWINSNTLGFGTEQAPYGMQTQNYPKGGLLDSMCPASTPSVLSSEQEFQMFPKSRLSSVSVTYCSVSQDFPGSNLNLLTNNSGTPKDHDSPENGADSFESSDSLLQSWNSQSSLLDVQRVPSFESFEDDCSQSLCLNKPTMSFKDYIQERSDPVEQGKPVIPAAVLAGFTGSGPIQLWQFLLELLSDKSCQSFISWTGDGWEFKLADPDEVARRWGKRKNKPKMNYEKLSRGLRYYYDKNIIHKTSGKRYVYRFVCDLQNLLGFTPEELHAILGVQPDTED
In a few lines:
as §1

Assay [8] concerns the target T7, ETV7 (Homo sapiens, UniProt Q9Y603 1-341).
T7 sequence: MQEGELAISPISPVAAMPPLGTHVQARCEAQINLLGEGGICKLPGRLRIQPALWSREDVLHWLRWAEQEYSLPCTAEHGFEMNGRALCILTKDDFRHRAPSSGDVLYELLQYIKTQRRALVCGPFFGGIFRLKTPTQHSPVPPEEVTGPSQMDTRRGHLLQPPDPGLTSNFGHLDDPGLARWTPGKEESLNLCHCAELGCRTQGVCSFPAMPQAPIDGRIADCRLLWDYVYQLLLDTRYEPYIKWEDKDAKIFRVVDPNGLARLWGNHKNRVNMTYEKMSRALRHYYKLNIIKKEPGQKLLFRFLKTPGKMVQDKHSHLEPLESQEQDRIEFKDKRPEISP
In a few lines:
as §1

For assay [9], the target named is T8, ETV3 (Homo sapiens, UniProt P41162-2 1-143).
T8 sequence: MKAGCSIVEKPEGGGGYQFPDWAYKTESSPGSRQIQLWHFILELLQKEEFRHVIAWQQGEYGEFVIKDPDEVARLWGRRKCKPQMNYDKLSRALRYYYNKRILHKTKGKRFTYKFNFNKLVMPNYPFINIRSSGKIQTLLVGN
In a few lines:
as §1

Assay [10] concerns the target ETV6 (Homo sapiens, UniProt P41212 1-452). In a few lines:
as §1

Chain of ETV6 (P41212 whole entry): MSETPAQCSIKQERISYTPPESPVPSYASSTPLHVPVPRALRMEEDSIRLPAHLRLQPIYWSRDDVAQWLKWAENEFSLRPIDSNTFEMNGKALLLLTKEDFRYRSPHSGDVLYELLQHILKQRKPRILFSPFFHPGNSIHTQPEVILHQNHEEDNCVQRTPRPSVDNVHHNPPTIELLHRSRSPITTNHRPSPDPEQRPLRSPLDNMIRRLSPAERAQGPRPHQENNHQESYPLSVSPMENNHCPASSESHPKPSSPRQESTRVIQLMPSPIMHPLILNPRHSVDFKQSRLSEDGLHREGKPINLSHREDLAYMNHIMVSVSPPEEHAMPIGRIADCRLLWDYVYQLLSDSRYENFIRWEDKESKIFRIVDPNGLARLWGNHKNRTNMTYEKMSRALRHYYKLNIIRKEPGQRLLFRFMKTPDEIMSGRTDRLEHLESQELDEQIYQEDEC
Chain of ETV1 (P50549 whole entry): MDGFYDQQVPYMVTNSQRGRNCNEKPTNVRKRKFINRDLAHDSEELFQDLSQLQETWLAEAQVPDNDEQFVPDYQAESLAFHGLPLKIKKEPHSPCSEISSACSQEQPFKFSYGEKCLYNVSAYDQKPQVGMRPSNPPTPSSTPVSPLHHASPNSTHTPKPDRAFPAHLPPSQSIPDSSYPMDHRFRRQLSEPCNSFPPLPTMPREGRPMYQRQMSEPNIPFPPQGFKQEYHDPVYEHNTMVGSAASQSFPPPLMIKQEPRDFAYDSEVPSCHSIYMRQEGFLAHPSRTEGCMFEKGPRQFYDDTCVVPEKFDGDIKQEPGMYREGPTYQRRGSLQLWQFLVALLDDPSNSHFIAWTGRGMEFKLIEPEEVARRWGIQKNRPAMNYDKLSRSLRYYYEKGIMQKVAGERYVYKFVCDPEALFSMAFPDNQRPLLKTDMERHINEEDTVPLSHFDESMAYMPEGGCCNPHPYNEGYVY

With GCGTCT, the binding signal was 1.11 fold enrichment (6-mer frequency, TF over GST control) in [1]; 1.1 fold enrichment (6-mer frequency, TF over GST control) in [2]; 1.34 fold enrichment (6-mer frequency, TF over GST control) in assay [3]; 1.18 fold enrichment (6-mer frequency, TF over GST control) in assay [4]; 1.12 fold enrichment (6-mer frequency, TF over GST control) in [5]; 1.1 fold enrichment (6-mer frequency, TF over GST control) in [6]. Moreover, the binding signal was 1.04 fold enrichment (6-mer frequency, TF over GST control) in [7]; 1.1 fold enrichment (6-mer frequency, TF over GST control) in [8]; 1.11 fold enrichment (6-mer frequency, TF over GST control) in assay [9]; 1.04 fold enrichment (6-mer frequency, TF over GST control) in [10].

(Values after PMC7862700, “An all-to-all approach to the identification of sequence-specific readers for epigenetic DNA modifications on cytosine”.)
